From PubChem BioAssay
An excerpt weighted towards active compounds, which were near 1.6% of everything screened.
KCNQ2 enhance: KCNQ2 (rat) channel potentiation; actives 0.54% (n = 310,000); CHO-K1 KCNQ2, FluxOR thallium flux fluorescence; stronger effect = higher value; B-score at 10 µM; O88943;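 active = fluorescence ratio B-score at least 3 SD of library B-scores, with initial fluorescence B-score within 3 of them, cut at about 5.3 in these data; same plate scores as AID 2156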;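 note: B-score of peak minus minimum over baseline fluorescence ratio after K+ and Tl+ stimulus; positive B-score means potentiation of KCNQ2 with more thallium influx and brighter signal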
KCNQ2 inh: blocks the rat KCNQ2 potassium channel; O88943; CHO-K1 KCNQ2, FluxOR thallium flux, 20 min; stronger effect = lower value; B-score at 10 µM; actives 1.1% (n = 310,000); AID 2156;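 active = fluorescence ratio B-score at most minus 3 library SDs, with starting brightness B-score within 2 library SDs, cut at about -5.5 in these data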
KCNQ2 block conf: rat KCNQ2 channel inhibition, confirmatory screen. shares compounds with KCNQ2 inh. KCNQ2-expressing cells, thallium flux; stronger effect = lower value. activity change, negative = inhibition, % at 10 µM. actives 57% (n = 1,000)
KCNQ1 spec: KCNQ2 inhibitor that also affects human KCNQ1 channel. shares compounds with KCNQ2 inh. KCNQ1-expressing cells, FluxOR thallium flux fluorescence; stronger effect = lower value. activity change, negative = inhibition, % at 10 µM. actives 15% (n = 1,000). AID 493026;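 active = activity change at least 3 SD of negative controls below their mean in both duplicate wells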;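 note: CHO cells stably transfected with KCNQ1 and depolarized by potassium stimulus; peak minus minimum fluorescence over baseline after thallium addition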
Target sequence (P51787 whole entry, looked up): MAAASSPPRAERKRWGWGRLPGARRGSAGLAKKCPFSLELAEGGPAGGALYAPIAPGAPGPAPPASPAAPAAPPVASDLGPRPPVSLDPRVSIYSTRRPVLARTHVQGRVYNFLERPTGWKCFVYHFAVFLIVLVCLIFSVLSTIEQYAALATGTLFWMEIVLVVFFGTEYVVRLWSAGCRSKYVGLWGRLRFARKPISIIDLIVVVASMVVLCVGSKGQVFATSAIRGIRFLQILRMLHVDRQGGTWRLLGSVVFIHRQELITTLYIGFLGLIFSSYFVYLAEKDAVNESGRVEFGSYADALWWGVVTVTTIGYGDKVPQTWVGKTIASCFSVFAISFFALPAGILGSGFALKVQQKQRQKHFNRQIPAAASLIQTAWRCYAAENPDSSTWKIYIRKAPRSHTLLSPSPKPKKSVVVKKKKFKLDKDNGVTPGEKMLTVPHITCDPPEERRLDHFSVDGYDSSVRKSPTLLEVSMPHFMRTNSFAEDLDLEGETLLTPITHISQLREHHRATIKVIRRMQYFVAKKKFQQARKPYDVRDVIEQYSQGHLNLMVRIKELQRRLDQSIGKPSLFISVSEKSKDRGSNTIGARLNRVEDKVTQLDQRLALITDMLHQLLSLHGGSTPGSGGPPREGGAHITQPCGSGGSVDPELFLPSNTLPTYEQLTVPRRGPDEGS
CHO Tl ctr: KCNQ2 inhibitor counter-screen hit in parental CHO cells | shares compounds with KCNQ2 inh | thallium flux counter-screen; stronger effect = lower value | activity change, % at 10 µM | actives 14% (n = 1,000) | AID 493029
KCNQ2 inh confirm: rat KCNQ2 inhibition confirmed by electrophysiology | shares compounds with KCNQ2 inh | KCNQ2-expressing cells, automated patch clamp current | calls only at 10 µM | actives 49% (n = 550)
Hits are given with their value; 0 = inactive; - = no result given; + = active, no number. Unless noted, the rule behind the calls is not given here.

SMILES	KCNQ2 enhance	KCNQ2 inh	KCNQ2 block conf	KCNQ1 spec	CHO Tl ctr	others
O=C(CSc1nnnn1-c1ccccc1)NC1CCCc2ccccc21 (configuration not stated)	-	0	-	-	-
O=C(OCn1ncc(Br)c(Br)c1=O)c1ccccc1Cl	-	0	-	-	-
CCN(c1ccccc1)S(=O)(=O)c1ccc2ccccc2c1	-	0	-	-	-
CCC(=O)N(CCC(c1ccc(C)cc1)c1ccco1)Cc1ccco1 (configuration not stated)	0	-10	0	0	0
Cc1ccc(S(=O)(=O)NCC(C)n2cncn2)cc1C (configuration not stated)	0	0	-	-	-
COc1ccc(OCC(=O)N2CCC(n3nccc3NC(=O)C3CC3)CC2)cc1	-	0	-	-	-
CCCCN(C)CC(O)Cn1cc(/C=C/C(=O)c2ccc(C)cc2)c2ccccc21 (configuration not stated)	0	-9.7	0	0	0
Cc1cc(CN2CCN(CCC#N)CC2)c(O)c(C2(C)CCCCC2)c1	0	-7.4	0	0	0
CCOC(=O)N1CCc2c(sc3c2c(=O)n(Cc2ccccc2)c(=O)n3Cc2ccc(C)cc2)C1	0	-7.7	0	0	0
COc1cc(/C=C/C(=O)N(Cc2ccccc2)c2ccccn2)cc(OC)c1OC	0	-7.9	-29%	0	0	KCNQ2 inh confirm=+
O=C1COc2ccc(S(=O)(=O)CCC(=O)NC3CCCCC3)cc2N1	0	0	-	-	-
O=C(Nc1cccc2ccccc12)c1nn(C23CC4CC(CC(C4)C2)C3)cc1[N+](=O)[O-]	0	-9.06	-29.0%	0	0	KCNQ2 inh confirm=+
CN1CCN(NC(=O)c2cccc(Br)c2)CC1	0	0	-	-	-
CCn1ccc(C(=O)Nc2ccc3c(c2)CCC3)n1	0	0	-	-	-
CCN(CC)C(=O)CSc1nc2ccccc2c(=O)n1CC1CCCCC1	0	-6.6	-45%	-38%	-30%	KCNQ2 inh confirm=+
CCN(CCO)Cc1csc2ccc(Br)cc12	0	0	-	-	-
O=C(Nc1ccc(Cl)c(Cl)c1)Nc1ccc(Br)cc1F	-	0	-	-	-
COc1ccccc1NC(=O)COc1ccc2ccccc2c1	-	0	-	-	-
COc1ccccc1CC(=O)Nc1cccc2ccccc12	-	0	-	-	-
Cc1ccn2c(/C=N/OCc3ccc(F)cc3)c(-c3ccc(Cl)cc3)nc2c1	0	-9	-26%	0	0	KCNQ2 inh confirm=+
Cc1cc(C)c(S(=O)(=O)NCc2ccc3c(c2)OCO3)cc1C	-	0	-	-	-
CCC1(C(=O)c2ccccc2)C2c3cc(Br)ccc3OC(=O)C21C(=O)N1CCOCC1 (configuration not stated)	0	-9.7	0	0	0
O=[N+]([O-])c1cccc2nc(-c3ccccc3)c(-c3ccccc3)nc12	0	-7.64	-28.0%	0	0	KCNQ2 inh confirm=0
Cc1ccc(OCC(=O)N(Cc2ccccc2)c2ccccn2)cc1	0	-8.2	0	0	0
CCOC(=O)Cn1c(CCC(=O)O)ccc1-c1ccc(F)cc1	0	-9.3	0	0	0
SMILES	KCNQ2 enhance	KCNQ2 inh	KCNQ2 block conf	KCNQ1 spec	CHO Tl ctr	others
Cc1cc2nsnc2c(S(=O)(=O)N2CCN(C)CC2)c1C	0	0	-	-	-
CCCn1c(CNC(=O)Cc2ccccc2)nc2ccccc21	0	-6.7	0	0	0
C[C@H]1[C@@H](OC(=O)CCC(=O)O)O[C@@H]2OC3(C)CC[C@H]4[C@H](C)CC[C@@H]1[C@@]24OO3	0	0	-	-	-
CN(CCOc1ccccc1)S(=O)(=O)c1ccc2oc3ccccc3c2c1	0	-7.8	-16%	0	0	KCNQ2 inh confirm=0
CN(C1=C(NC(=O)c2ccccc2)C(=O)c2ccccc2C1=O)C1CCS(=O)(=O)C1 (configuration not stated)	0	0	-	-	-
CSc1nc(Cl)c(Cc2ccc(OC(C)C)cc2)c(N2CCOCC2)n1	0	-11	0	0	0
CCn1c(SCC(=O)N/N=C/c2ccccc2OCC(=O)O)nnc1-c1ccc(C)cc1	-	0	-	-	-
Oc1c(Br)cc(Br)cc1/C=N/NC(=S)N[C@H]1CC2C=CC1C2 (some centres not stated)	0	0	-	-	-
COc1ccc(/C=N/OCC(=O)N2CCCC2)c(OC)c1	-	0	-	-	-
COC(=O)[C@H](C)NC(=O)COc1ccccc1	0	0	-	-	-
CC(C)(C)c1ccc(-c2nnc(SCCC#N)n2C2CCCC2)cc1	0	-8.5	-28%	0	0	KCNQ2 inh confirm=0
COc1ccccc1CNC(=S)NCCc1ccccc1	-	0	-	-	-
Cc1ccc(C23CC4CC(CC(C(N)=O)(C4)C2)C3)cc1	0	0	-	-	-
Cc1ccc(C(=O)COc2cc(O)c3c(=O)cc(-c4ccccc4)oc3c2)cc1	-	0	-	-	-
COc1ccc(CN(CC2CCC(C(=O)O)CC2)C(=S)Nc2ccc(C)c(Cl)c2)cc1 (configuration not stated)	-	0	-	-	-
COc1cccc(C(=O)Nc2ccc(NC(C)=O)cc2)c1	-	0	-	-	-
COc1ccc(/C(C#N)=C/c2c(-c3ccc(Cl)cc3)nc3c(C)cccn23)cc1	-	0	-	-	-
NS(=O)(=O)c1ccc(NC(=O)CCC(=O)c2ccc(Cl)s2)cc1	0	0	-	-	-
CN(C)C(CNC(=O)c1ccc(-c2ccccc2)cc1)c1ccccc1 (configuration not stated)	0	-6.63	0	0	0
O=C(CSc1cc(Cl)ccc1Cl)NC1CCCC1	0	0	-	-	-
COC(=O)C1CC(c2ccc(Cl)cc2)=NO1 (configuration not stated)	0	0	-	-	-
Cc1cc(S(=O)(=O)Nc2ccc(C(=O)NCc3cccnc3)cc2)ccc1F	-	0	-	-	-
COc1ccccc1OCCSc1nc(C)c(Cc2ccccc2)c(=O)[nH]1	0	0	-	-	-
Cc1ccc(C(=O)Nc2ccccc2C(=O)N2CCOCC2)cc1[N+](=O)[O-]	0	0	-	-	-
Cc1ccn2c(/C=N/OCc3cccc(F)c3)c(-c3ccc(Cl)cc3)nc2c1	0	-7.8	-18%	0	0	KCNQ2 inh confirm=0
SMILES	KCNQ2 enhance	KCNQ2 inh	KCNQ2 block conf	KCNQ1 spec	CHO Tl ctr	others
Cc1ccc2cc(C(c3nnnn3C3CCCC3)N3CCOCC3)c(=O)[nH]c2c1C (configuration not stated)	0	-9.5	0	0	0
CC1=C(CC/C(C)=N/NC(N)=S)C(C)(C)CCC1	0	0	-	-	-
O=C(/C=C/c1ccccc1Cl)c1cccnc1	0	-7.95	-36.5%	-32.0%	-32.0%	KCNQ2 inh confirm=0
O=C(O)Cc1ccc(S(=O)(=O)Nc2ccccc2C(=O)O)cc1	0	0	-	-	-
O=C(NC(=S)N(CCO)Cc1ccccc1)c1ccc(F)cc1Cl	-	0	-	-	-
N#Cc1cn(-c2cccc(C(F)(F)F)c2)c(=O)[nH]c1=O	-	0	-	-	-
Nc1nc(Nc2ccccc2)nc2ccccc12	0	0	-	-	-
Cc1oc(-c2cccs2)nc1CN1CCC(CO)(CCOc2ccccc2)CC1	-	0	-	-	-
O=c1c2ccccc2nc(SCc2nc3ccccc3s2)n1Cc1ccco1	-	0	-	-	-
CC1=Nc2ccccc2/C1=C/c1sc(=N)n(-c2nccs2)c1O	0	-9.9	-52%	-62%	-57%	KCNQ2 inh confirm=0
COc1ccccc1C(=O)Nc1ccc2c(c1)n(C)c(=O)n2C	-	0	-	-	-
CCOc1ccc(N(CC(=O)NC(C)(C)C)C(=O)c2ccco2)cc1	0	0	-	-	-
